Unmarked numbers belong to inactive results. Active and inactive are the calls of the source.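 How the source made its calls, unless noted: active means mean inhibition above 46.68%, the untreated control wells mean plus 3 SD; inactive means the rest.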

Assay [1] deals with Nuclear receptor coactivator 3 (Homo sapiens) (UniProt Q9Y6Q9). Kind of assay: SRC3 coactivator transcriptional activity inhibitors, confirmation, cell-based, luminescence, quadruplicate (AID 588792;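 active means mean inhibition over 43.08%, the solvent-only control mean plus 3 SD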;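 further: 0% = DMSO treated cells and 100% = gossypol at 36 µM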). The settings on record: HEK293 GAL4-SRC3 luciferase reporter, at 3.6 µM, stronger effect = higher value.
Sequence of Nuclear receptor coactivator 3 (Homo sapiens) (Q9Y6Q9 whole entry, looked up, the tested form may be a part): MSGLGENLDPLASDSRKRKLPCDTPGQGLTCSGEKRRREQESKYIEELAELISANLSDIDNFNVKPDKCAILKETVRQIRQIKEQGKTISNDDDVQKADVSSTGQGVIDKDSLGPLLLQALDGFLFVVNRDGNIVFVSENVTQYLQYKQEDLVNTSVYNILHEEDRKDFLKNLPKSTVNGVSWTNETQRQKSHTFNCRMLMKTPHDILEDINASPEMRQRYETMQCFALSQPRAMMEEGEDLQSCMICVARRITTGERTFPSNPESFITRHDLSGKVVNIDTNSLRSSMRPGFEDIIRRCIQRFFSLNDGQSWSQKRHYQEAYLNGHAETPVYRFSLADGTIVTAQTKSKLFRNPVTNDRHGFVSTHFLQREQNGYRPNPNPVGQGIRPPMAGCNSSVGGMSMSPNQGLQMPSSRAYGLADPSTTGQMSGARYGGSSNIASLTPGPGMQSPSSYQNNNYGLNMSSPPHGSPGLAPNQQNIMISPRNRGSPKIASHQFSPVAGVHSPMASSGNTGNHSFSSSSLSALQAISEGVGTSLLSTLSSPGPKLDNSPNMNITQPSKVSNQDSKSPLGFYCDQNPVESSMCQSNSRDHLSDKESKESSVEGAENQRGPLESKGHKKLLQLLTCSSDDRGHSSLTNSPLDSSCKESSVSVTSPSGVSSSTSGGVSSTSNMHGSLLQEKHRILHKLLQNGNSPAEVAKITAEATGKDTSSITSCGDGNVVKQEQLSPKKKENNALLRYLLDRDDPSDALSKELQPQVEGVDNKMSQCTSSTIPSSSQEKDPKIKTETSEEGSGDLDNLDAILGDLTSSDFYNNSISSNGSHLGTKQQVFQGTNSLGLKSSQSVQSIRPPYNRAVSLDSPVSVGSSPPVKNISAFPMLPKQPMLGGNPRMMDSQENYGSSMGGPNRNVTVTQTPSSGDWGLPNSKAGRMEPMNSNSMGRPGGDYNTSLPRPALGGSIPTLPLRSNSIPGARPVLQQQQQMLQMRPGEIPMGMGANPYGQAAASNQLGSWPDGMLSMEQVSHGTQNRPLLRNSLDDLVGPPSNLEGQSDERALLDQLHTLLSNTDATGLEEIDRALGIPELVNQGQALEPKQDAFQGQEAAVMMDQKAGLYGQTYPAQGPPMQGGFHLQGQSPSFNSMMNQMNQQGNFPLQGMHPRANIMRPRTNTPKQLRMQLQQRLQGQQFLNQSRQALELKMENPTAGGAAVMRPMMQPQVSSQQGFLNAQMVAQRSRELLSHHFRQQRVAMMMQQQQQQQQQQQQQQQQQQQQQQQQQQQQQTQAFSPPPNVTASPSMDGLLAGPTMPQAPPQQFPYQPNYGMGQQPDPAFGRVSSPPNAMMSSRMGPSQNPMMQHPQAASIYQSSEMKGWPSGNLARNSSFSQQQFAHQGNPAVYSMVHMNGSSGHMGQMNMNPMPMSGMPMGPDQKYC
Assay [2] has as its system transactivating tegument protein VP16 (Human herpesvirus 1), Gal4-VP16 luciferase reporter. Kind of assay: VP16 transactivation inhibitors, counter-screen for SRC3 inhibitor project, cell-based, luminescence, high throughput (AID 588794; in the data active means inhibition above about 30%). To be noted: mammalian cells, VP16-driven luciferase reporter luminescence; at 3.6 µM; stronger effect = higher value. Background: The purpose of a counterscreen is to sort out artefacts and off-target activity.

Assay [3] concerns the target Nuclear receptor coactivator 1 (Homo sapiens) (UniProt Q15788). Kind of assay: SRC1 coactivator transcriptional activity inhibitors, confirmation, cell-based, luminescence, quadruplicate (AID 588820).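 Further: 0% = DMSO wells and 100% = gossypol 36 µM treated wells.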 The settings on record: HEK293 GAL4-SRC1 luciferase reporter, at 3.6 µM, stronger effect = higher value. Background: A reporter such as luciferase makes a cellular process visible.

Assay [4] is described as follows: VP16 transactivation inhibitors, counter-screen for SRC1 inhibitor project, cell-based, luminescence, high throughput (AID 588824; in the data active means inhibition above about 25%). To be noted: cell-based VP16 transactivation luciferase luminescence; at 3.6 µM; stronger effect = higher value.
Assay [5] has as its system transactivating tegument protein VP16 (Human herpesvirus 1). As to the kind of experiment: VP16 transactivation reporter inhibitors, counter-screen for SRC2 inhibitor project, cell-based, luminescence, single concentration (AID 652007; in the data active means inhibition above about 36%). The settings on record: cell-based VP16 transactivation luciferase reporter, at 8.9 µM, stronger effect = higher value.
Assay [6] addresses Nuclear receptor coactivator 2 (Homo sapiens) (UniProt Q15596). Kind of assay: SRC2 coactivator transcriptional activity inhibitors, confirmation, cell-based, luminescence, HEK293, triplicate (AID 652008;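 active means mean inhibition above 46.5%, the solvent-only control mean plus 3 SD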;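 further: 0% = DMSO-treated cells and 100% = Gossypol at 36 µM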). To be noted: HEK293 GAL4-SRC2 luciferase reporter, at 8.9 µM, stronger effect = higher value.

Sequence of Nuclear receptor coactivator 2 (Homo sapiens) (Q15596 whole entry, looked up, the tested form may be a part): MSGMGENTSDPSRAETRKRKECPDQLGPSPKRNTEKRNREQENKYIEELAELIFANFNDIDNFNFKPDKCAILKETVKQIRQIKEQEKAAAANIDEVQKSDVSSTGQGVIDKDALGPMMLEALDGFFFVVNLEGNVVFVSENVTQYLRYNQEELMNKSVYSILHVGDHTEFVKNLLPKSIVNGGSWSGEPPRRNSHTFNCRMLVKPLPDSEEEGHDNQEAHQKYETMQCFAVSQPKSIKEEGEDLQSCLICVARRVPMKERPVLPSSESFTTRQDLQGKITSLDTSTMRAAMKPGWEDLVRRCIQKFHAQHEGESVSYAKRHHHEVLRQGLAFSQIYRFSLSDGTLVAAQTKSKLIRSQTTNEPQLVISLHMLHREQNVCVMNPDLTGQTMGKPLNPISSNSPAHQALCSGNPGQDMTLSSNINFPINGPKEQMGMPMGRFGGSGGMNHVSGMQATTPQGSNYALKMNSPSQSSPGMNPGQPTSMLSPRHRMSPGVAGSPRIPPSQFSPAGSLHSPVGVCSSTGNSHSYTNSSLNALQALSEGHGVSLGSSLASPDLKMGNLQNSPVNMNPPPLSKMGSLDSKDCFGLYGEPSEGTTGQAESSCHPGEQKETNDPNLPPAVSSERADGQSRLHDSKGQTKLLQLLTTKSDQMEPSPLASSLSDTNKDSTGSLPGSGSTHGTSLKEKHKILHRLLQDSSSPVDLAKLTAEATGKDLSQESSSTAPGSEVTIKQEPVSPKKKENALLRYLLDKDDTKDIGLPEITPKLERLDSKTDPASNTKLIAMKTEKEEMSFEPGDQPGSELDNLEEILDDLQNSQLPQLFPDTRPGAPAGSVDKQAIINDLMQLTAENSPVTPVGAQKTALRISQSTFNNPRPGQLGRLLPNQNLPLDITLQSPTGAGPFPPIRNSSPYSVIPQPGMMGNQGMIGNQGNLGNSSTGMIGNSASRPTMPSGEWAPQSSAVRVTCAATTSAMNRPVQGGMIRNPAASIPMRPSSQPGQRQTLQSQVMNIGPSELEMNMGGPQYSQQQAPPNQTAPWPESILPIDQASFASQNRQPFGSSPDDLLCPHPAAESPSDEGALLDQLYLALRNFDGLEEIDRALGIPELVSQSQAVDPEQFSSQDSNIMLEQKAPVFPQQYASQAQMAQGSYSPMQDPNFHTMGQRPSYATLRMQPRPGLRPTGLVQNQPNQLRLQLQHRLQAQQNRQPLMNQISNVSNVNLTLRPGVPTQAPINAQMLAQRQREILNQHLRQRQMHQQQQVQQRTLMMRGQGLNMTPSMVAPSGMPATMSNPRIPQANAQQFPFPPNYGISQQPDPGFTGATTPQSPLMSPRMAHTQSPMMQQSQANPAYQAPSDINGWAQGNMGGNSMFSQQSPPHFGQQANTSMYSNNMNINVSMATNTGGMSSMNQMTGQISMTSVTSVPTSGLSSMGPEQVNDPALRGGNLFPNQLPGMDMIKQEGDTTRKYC
Sequence of Nuclear receptor coactivator 1 (Homo sapiens) (Q15788 whole entry, looked up, the tested form may be a part): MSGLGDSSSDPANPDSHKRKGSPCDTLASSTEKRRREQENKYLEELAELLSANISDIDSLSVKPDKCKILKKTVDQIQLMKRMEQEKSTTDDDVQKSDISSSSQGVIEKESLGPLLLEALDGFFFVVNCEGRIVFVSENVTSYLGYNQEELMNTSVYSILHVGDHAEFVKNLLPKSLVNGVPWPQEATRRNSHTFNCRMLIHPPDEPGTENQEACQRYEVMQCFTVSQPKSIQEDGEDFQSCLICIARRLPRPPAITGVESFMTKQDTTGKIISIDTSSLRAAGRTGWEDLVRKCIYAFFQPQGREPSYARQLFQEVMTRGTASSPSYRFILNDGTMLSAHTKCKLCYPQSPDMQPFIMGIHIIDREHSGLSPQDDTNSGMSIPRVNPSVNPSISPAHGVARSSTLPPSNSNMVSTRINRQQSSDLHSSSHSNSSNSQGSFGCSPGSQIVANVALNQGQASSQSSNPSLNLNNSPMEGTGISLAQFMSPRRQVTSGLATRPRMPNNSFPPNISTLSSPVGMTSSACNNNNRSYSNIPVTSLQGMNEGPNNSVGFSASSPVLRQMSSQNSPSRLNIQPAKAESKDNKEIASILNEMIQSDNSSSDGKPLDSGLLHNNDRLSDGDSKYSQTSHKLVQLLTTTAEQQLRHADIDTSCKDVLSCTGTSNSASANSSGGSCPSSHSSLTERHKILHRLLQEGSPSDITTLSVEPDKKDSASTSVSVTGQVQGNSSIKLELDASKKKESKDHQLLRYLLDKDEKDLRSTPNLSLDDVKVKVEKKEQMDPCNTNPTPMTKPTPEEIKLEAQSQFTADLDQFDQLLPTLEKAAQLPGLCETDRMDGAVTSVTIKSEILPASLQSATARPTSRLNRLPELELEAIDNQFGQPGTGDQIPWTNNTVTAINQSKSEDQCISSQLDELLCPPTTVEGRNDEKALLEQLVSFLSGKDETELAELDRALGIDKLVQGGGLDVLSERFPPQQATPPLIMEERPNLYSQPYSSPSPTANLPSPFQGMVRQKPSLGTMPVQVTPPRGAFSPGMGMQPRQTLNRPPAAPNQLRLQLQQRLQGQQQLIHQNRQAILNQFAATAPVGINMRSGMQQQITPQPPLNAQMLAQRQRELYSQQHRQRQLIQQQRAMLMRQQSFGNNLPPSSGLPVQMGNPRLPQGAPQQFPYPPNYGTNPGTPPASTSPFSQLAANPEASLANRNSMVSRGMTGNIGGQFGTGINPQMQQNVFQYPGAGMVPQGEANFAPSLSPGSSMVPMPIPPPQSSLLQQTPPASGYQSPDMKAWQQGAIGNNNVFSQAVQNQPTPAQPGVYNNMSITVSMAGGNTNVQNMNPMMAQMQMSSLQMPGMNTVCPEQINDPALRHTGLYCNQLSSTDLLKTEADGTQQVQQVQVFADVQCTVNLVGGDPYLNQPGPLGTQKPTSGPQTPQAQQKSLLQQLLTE

A word on the inhibition: it is the change of the read-out against control, counted positive when it falls. On to `COc1ccc(/C=C2\CC/C(=C\c3ccc(OC)c(OC)c3)C2=O)cc1OC`, for which the inhibition in assay [1] was 30.9%; in assay [2], 10.7%; in assay [3], 16.2%; in assay [4] it was 16.9%; in assay [5] it was 41.5% (active); in assay [6], 77.9% (active).
As for `O=C(CC(Nc1ccc(Cl)cc1Cl)C(=O)O)c1ccccc1` (stereo unspecified), the inhibition in assay [1] was 52.3% (active); in assay [2], 18.1%; in assay [3] it was -4.19%; in assay [4], -13.2%; in assay [5] it was 18.8%; in assay [6], 57.9% (active).
Regarding `Cn1cc(C(=O)N/N=C/c2c(O)ccc3ccccc23)ccc1=O`, the inhibition in assay [1] was 52.8% (active); in assay [2], 42.4% (active); in assay [3], 49.5% (active); in assay [4] it was 44% (active); in assay [5], -10.3%; in assay [6] it was 26.8%.
With `Oc1ccc(Nc2ncnc3scc(-c4ccccc4)c23)cc1`, the inhibition was 38.6% in assay [1]; 35.8% (active) in assay [2]; 41% in assay [3]; 31.3% (active) in assay [4]; -10.2% in assay [5]; 57.6% (active) in assay [6].
Consider `Cc1nnc(-c2ccccc2)c(=O)n1/N=C/c1c(O)ccc2ccccc12`, for which the inhibition in assay [1] was 40.6%; in assay [2], 55% (active); in assay [3], 57% (active); in assay [4], 62.6% (active); in assay [5], -12.9%; in assay [6] it was 23.1%.
As to `Cc1[nH]nc2ncc(C(=O)c3ccccc3O)cc12`, the inhibition in assay [1] was 73.3% (active); in assay [2], 43.9% (active); in assay [3], 68.7% (active); in assay [4], 48.9% (active); in assay [5], -2.08%; in assay [6] it was 50.4% (active).
With `Cc1csc(SCC(=O)c2cc(C)n(Cc3cccs3)c2C)n1`, the inhibition in assay [1] was 9.06%; in assay [2], -12.3%; in assay [3], -81.8%; in assay [4], -42.6%; in assay [5] it was -28.2%; in assay [6] it was 31.4%.
As for `O=C(Nc1ccc2c(c1)OCCO2)C(c1ccnc2ccccc12)N1CCN(c2ccc(C(F)(F)F)cn2)CC1` (stereo unspecified), the inhibition in assay [1] is 24.6%; in assay [2] it was 18.1%; in assay [3] it was 11.8%; in assay [4], 30.7% (active); in assay [5], -0.8%; in assay [6], 57.8% (active).
On to `Nc1ncc([N+](=O)[O-])c(N2CCCCCC2)n1`, for which the inhibition in assay [1] was 76.5% (active); in assay [2], 50.2% (active); in assay [3], 67.5% (active); in assay [4], 51.2% (active); in assay [5] it was 4.49%; in assay [6] it was 57.3% (active).
Regarding `CC1CCN(C2=NC(=O)/C(=C/c3ccccc3F)S2)CC1`, the inhibition was 38.5% in assay [1]; -5.24% in assay [2]; -2.11% in assay [3]; -40.4% in assay [4]; -74.3% in assay [5]; 15.4% in assay [6].
Regarding `CCOc1cc(CNc2ccc3c(c2)OCCO3)cc(Br)c1OCC`, the inhibition was 25.4% in assay [1]; 20.9% in assay [2]; -11.6% in assay [3]; 20.8% in assay [4]; -27.7% in assay [5]; -1.58% in assay [6].
Consider `Cc1nc(SCC(=O)Nc2nc3ccccc3s2)c(C#N)c(C)c1C`, for which the inhibition was 92.7% (active) in assay [1]; 88.5% (active) in assay [2]; 82.4% (active) in assay [3]; 83.2% (active) in assay [4]; 92.1% (active) in assay [5]; 96.9% (active) in assay [6].
As to `CCC(=O)NC(c1ccc(C)cc1)c1ccc2cccnc2c1O` (stereo unspecified), the inhibition in assay [1] is 55.7% (active); in assay [2], 38.1% (active); in assay [3], 45.3%; in assay [4] it was 53.4% (active); in assay [5] it was -3.42%; in assay [6], 24.4%.
For `Cc1cc(/C=N/Nc2ncnc(N)c2[N+](=O)[O-])c(C)n1-c1ccccc1`, the inhibition in assay [1] was 26%; in assay [2], 12.4%; in assay [3], -28.1%; in assay [4], -10.1%; in assay [5], 23.9%; in assay [6] it was 61.2% (active).
As to `S=C(c1ccc(-c2ccccc2)cc1)N1CCOCC1`, the inhibition in assay [1] was 9.3%; in assay [2], 4.1%; in assay [3], 33.3%; in assay [4] it was -6.87%; in assay [5] it was 10.2%; in assay [6], 79.1% (active).
On to `O=[N+]([O-])c1ccc2ncnc(Nc3ccc4c(c3)OCCO4)c2c1`, for which the inhibition in assay [1] was 57.9% (active); in assay [2] it was 44.4% (active); in assay [3], 59.8% (active); in assay [4], 33.3% (active); in assay [5], 3.91%; in assay [6] it was 28.4%.
With `CCc1ccc(/C=C2\SC(=S)N(CCCC(=O)NCCCN3CCOCC3)C2=O)cc1`, the inhibition is 42.4% in assay [1]; 21.1% in assay [2]; 35.1% in assay [3]; 8.83% in assay [4]; 82.6% (active) in assay [5]; 93.6% (active) in assay [6].
`OCCN(CCO)CC(O)COc1ccc(C23CC4CC(CC(C4)C2)C3)cc1` (stereo unspecified): the inhibition in assay [1] is 23.8%; in assay [2] it was 18.7%; in assay [3], 15.1%; in assay [4], 8.76%; in assay [5], 61.9% (active); in assay [6], 81.9% (active).
With `O=C(Nc1ccccc1Oc1ccccc1)c1cc([N+](=O)[O-])ccc1Cl`, the inhibition in assay [1] was 52.5% (active); in assay [2] it was 24.8%; in assay [3], 24.8%; in assay [4] it was 33.9% (active); in assay [5], 21.9%; in assay [6], 50.4% (active).
On to `CC(=C/c1ccccc1)/C=N/n1c(-c2ccncc2)n[nH]c1=S`, for which the inhibition in assay [1] was 71.2% (active); in assay [2], 45.2% (active); in assay [3] it was 66.1% (active); in assay [4], 51.6% (active); in assay [5] it was 6.14%; in assay [6] it was 45%.
`CNc1ccc2ncc(-c3ccc(OC)c(OC)c3)n2n1`: the inhibition in assay [1] was 80.1% (active); in assay [2], 63.1% (active); in assay [3], 75.4% (active); in assay [4] it was 60.1% (active); in assay [5], -12.4%; in assay [6], 37.3%.

The values are drawn from PubChem BioAssay.
